The source of these data is ChEMBL document CHEMBL3988442, “University of Dundee, Small-Polar-MMV Screening Library” (2021).

The target in assay [1] is T1, Aspartate--tRNA(Asp/Asn) ligase (Mycobacterium tuberculosis (strain ATCC 25618 / H37Rv)) (UniProt P9WFW3). Also: in the data most compounds retested in dose-response had high values.
T1 sequence (whole entry): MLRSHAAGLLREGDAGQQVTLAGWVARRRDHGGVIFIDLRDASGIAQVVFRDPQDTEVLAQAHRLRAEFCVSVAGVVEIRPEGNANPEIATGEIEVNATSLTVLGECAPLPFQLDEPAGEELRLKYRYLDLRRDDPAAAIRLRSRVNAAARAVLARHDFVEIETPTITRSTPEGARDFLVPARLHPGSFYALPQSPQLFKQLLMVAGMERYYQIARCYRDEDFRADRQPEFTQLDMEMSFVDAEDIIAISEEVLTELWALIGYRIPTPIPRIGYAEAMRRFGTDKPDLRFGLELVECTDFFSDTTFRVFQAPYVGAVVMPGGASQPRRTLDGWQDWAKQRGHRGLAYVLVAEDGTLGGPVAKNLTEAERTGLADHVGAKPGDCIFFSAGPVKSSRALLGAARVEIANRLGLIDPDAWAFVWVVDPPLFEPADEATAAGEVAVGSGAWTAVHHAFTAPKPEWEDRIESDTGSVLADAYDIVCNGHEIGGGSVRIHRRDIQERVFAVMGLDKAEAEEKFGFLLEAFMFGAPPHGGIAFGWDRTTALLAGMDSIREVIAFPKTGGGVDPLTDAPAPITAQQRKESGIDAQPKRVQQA
Briefly: Assay for Asp RNA synthetase-1 from Mycobacterium tuberculosis. To be noted: 30 µM. Further details: scale not given: direction of the effect not stated beside the values. It counts as functional.

The target in assay [2] is Shiga toxin 2 (Escherichia coli O157:H7) (UniProt P09385+P09386). As to the kind of experiment: E. coli 0.157:H7 Shiga Toxin SOP - stx2 screening assay. Format: functional. To be noted: 30 µM. The arrangement: scale not given: direction of the effect not stated beside the values.

In the case of `Cc1cnc(N2CCC3(CCCN(c4ccc(C)nn4)C3)C2)nc1` (configuration not stated), the Percent Effect is -0.547% in assay [1] and -25.4% in assay [2].

Take `CCOC1COC2(CCN(Cc3ccc4c(c3)OCO4)CC2)C1` (configuration not stated): the Percent Effect was -3.53% in assay [1] and -2.45% in assay [2].

For `Cc1nc(C)n(CC2CCCN(CCc3ccccn3)C2)n1` (configuration not stated), the Percent Effect in assay [1] was -0.8%; in assay [2] it was -46.3%.

As to `CCn1ccnc1CN1CCCN(C(=O)c2sccc2C#N)CC1`, the Percent Effect turned out to be 1.71% in assay [1] and 2.81% in assay [2].

`Cc1cccc(NC(=O)Cn2ncc(SCC(N)=O)c(Cl)c2=O)c1C`: the Percent Effect in assay [1] is -2.73%; in assay [2] it was 5.03%.

`CCc1cc(NCc2ccccc2CN2CCCC2)n2ncnc2n1`: the Percent Effect was 7.58% in assay [1] and -25.4% in assay [2].

Turning to `Cc1cc(CN(C)C(=O)c2cc3c([nH]c2=O)CCCC3=O)no1`, the Percent Effect was 2.54% in assay [1] and 20.8% in assay [2].

Turning to `CC(C)c1n[nH]c(C(=O)Nc2cc[nH]n2)c1Br`, the Percent Effect is -4.43% in assay [1] and 13.3% in assay [2].

With `COCc1ccccc1CNCc1c(C)nn(C)c1N(C)C`, the Percent Effect turned out to be 0.533% in assay [1] and 22.6% in assay [2].

For the molecule `CCS(=O)(=O)NCCNC(=O)c1cc(Cl)c2c(c1)OCCCO2`, the Percent Effect was 5.01% in assay [1] and -2.3% in assay [2].

Consider `CCn1ncnc1C(NC(=O)CC1CCN(C(C)C)CC1)C1CC1` (configuration not stated), for which the Percent Effect in assay [1] was 1.82%; in assay [2], -13.7%.

Consider `NCC1CN(c2nc(-c3ccccc3)nc3c2CCNCC3)CCO1` (configuration not stated), for which the Percent Effect in assay [1] was -0.798%; in assay [2] it was -22.2%.

For `Cc1noc(C2CCN(C(=O)CCNc3ncccn3)CC2)n1`, the Percent Effect is 0.856% in assay [1] and -36.4% in assay [2].

In the case of `COCCN1C(=O)CO[C@H]2CN(Cc3c[nH]nc3-c3ccccc3)C[C@@H]21`, the figures for the Percent Effect in assay [1] and in assay [2] were -1.03% and 7.69%, respectively.

Regarding `Cc1ccc(-c2cn[nH]c2C2CCCN(c3nccc(N)n3)C2)cc1` (configuration not stated), the Percent Effect was 2.79% in assay [1] and -37.9% in assay [2].

For the molecule `COc1ccc(CCC(=O)N2CCCC2Cn2cc(C)cn2)cc1F` (configuration not stated), the Percent Effect in assay [1] was -1.15%; in assay [2], 18.7%.

For `FC(F)(F)c1nc(NC2CCCC2)c2ccccc2n1`, the Percent Effect was 0.562% in assay [1] and -0.0663% in assay [2].

As to `CC(C)N(C)Cc1cnc2n1CCN(CCc1ccccc1)C2`, the Percent Effect in assay [1] was 0.605%; in assay [2] it was -27.2%.

`COc1cccc(C2CC(=O)Nc3nc(N4CCOCC4)sc32)c1OC` (configuration not stated): the Percent Effect was 63.4% in assay [1] and -3.76% in assay [2].

Consider `Cc1ccc(C#N)cc1NC(=O)NC1CCCN(c2ncccn2)C1` (configuration not stated), for which the Percent Effect in assay [1] was 1.97%; in assay [2] it was -2.85%.

In the case of `O=C(c1ccc(O)c(Cl)c1)N1CCC(c2n[nH]c(C3CC3)n2)CC1`, the figures for the Percent Effect in assay [1] and in assay [2] were -0.597% and 0.843%, respectively.

For the molecule `O=C(CN1CCOC(Cn2cccn2)C1)NCCc1ccc(F)cc1` (configuration not stated), the Percent Effect in assay [1] was found to be 4.34%; in assay [2] it was 12%.

For `O=C(NCc1nnc2n1CCCC2)N1CCc2ccccc2C1`, the Percent Effect is 1.56% in assay [1] and -5.06% in assay [2].

For `Cc1ccc(C(=O)NCCNc2ncccc2C#N)c(=O)[nH]1`, the Percent Effect was -1.85% in assay [1] and -19.7% in assay [2].

For the molecule `Cc1cccc(CCC(=O)N2CCOCC2c2c(C)n[nH]c2C)c1` (configuration not stated), the Percent Effect in assay [1] is 3.91%; in assay [2] it was -16.7%.

With `CC(OCC(F)(F)F)C(=O)N1CCCCC1` (configuration not stated), the Percent Effect in assay [1] was 1.09%; in assay [2] it was -2.39%.

As to `Cc1cc(C)n(CC2CCCN2C(=O)CCCNc2ncccn2)n1` (configuration not stated), the Percent Effect in assay [1] was -2.92%; in assay [2] it was 26.1%.

Consider `Cc1ccc(C(=O)CCC(=O)N2CCC(c3nncn3C)CC2)cc1`, for which the Percent Effect in assay [1] is 2.31%; in assay [2], -30.7%.

Turning to `CCOCC(O)CN1CCN(C(=O)c2cccnc2OC)CC1` (configuration not stated), the Percent Effect was -1% in assay [1] and 12.8% in assay [2].

Consider `NC(=O)COc1ccc(CNCc2ccc(F)c(F)c2)cc1`, for which the Percent Effect is -1.73% in assay [1] and -31.1% in assay [2].

Consider `Cc1ccc(C(=O)N2CCN(C(=O)Nc3ccccn3)CC2)o1`, for which the Percent Effect in assay [1] stood at 4.09%; in assay [2], 10.3%.

Consider `COc1c(CNCc2cccc(Cn3ccnc3)c2)c(C)nn1C`, for which the Percent Effect is 7.35% in assay [1] and 14.4% in assay [2].

As for `N#Cc1ccc(OCCOc2ccccc2C(=O)N2CCOCC2)cc1`, the Percent Effect in assay [1] was 8.62%; in assay [2], -58.2%.

In the case of `O=C(c1cccs1)N1CCC(n2nc(-c3ccco3)ccc2=O)CC1`, the Percent Effect is -0.968% in assay [1] and 6.63% in assay [2].

For the molecule `CC(C)c1ccc(CN2CCC3(CCCN(c4nncs4)C3)C2)cc1` (configuration not stated), the Percent Effect in assay [1] turned out to be 1%; in assay [2] it was 5.96%.

For the molecule `CCc1cc(=O)[nH]c2nnc(SCC(=O)OC)n12`, the Percent Effect in assay [1] is -8.74%; in assay [2], -6.54%.

On to `COCc1cccc(NS(=O)(=O)c2cc(C(=O)O)cs2)c1`, for which the Percent Effect in assay [1] was 0.144%; in assay [2] it was -27.7%.

Regarding `CCCc1cc(CNC(=O)C2CCOc3ccccc3C2)on1` (configuration not stated), the results for the Percent Effect in assay [1] and in assay [2] were 2.59% and 17.5%, respectively.

With `Cc1nccn1-c1cc(CNC(=O)CCC2CCCO2)ccn1` (configuration not stated), the Percent Effect in assay [1] amounted to 2.98%; in assay [2] it was 2.2%.

On to `Cc1noc(C)c1CNC(=O)c1ccc(NC2CC2)nc1`, for which the Percent Effect came out at 3.65% in assay [1] and 13.4% in assay [2].

Consider `CCOCCN1CCN(Cc2cccc(C(=O)N(C)C)c2)CC1`, for which the Percent Effect in assay [1] was -3.67%; in assay [2], -26.9%.

For the molecule `Cc1nc(CNC(=O)NCC(O)c2ccc(F)c(F)c2)cs1` (configuration not stated), the Percent Effect was -2.91% in assay [1] and 4.89% in assay [2].

On to `CC(C)c1nc2n(n1)CC(NCc1ccncc1)CC2` (configuration not stated), for which the values for the Percent Effect in assay [1] and in assay [2] were -2.1% and -1.1%, respectively.

`O=C1N(c2ccccc2)Cc2nc(=O)[nH]n21`: the Percent Effect is -0.29% in assay [1] and -29.1% in assay [2].

Turning to `COc1ccccc1OCc1cc(C(=O)N2C[C@H](O)[C@@H](N(C)C)C2)n[nH]1`, the Percent Effect is 0.529% in assay [1] and -9.19% in assay [2].

In the case of `COc1ccc(OCC(=O)NC(C)c2ccccc2)c(C(=O)O)c1` (configuration not stated), the Percent Effect in assay [1] is -1.11%; in assay [2] it was -9.07%.

In the case of `CNC(=O)C1Cn2ccnc2C2(CCN(Cc3cccc(C)n3)CC2)O1` (configuration not stated), the Percent Effect in assay [1] was found to be 1.82%; in assay [2], 0.0939%.

With `COc1cccc(CN(C)C(=O)CN2CC(n3nc(C)cc3C)C2)c1`, the values for the Percent Effect in assay [1] and in assay [2] were 1.62% and -22.3%, respectively.

Turning to `O=C(c1cccc2cccnc12)N1CCCN(c2cccnn2)CC1`, the Percent Effect in assay [1] is -6.72%; in assay [2] it was 3.11%.

Turning to `COCCc1noc(CNCC2CCCN2c2cccnn2)n1` (configuration not stated), the results for the Percent Effect in assay [1] and in assay [2] were 4.93% and -3.58%, respectively.

On to `COCCN1CCC(Cc2cncc(-c3ccc(C(=O)O)cc3)n2)C1` (configuration not stated), for which the Percent Effect in assay [1] worked out at 4.51%; in assay [2], 8.34%.

With `Cc1ccc(C(O)CNCc2c(C(C)C)nn(C)c2N(C)C)cc1` (configuration not stated), the figures for the Percent Effect in assay [1] and in assay [2] were -5.77% and 10.4%, respectively.

Consider `Cc1nc(C(C)C)sc1C(=O)NS(=O)(=O)c1ccc(C#N)cc1`, for which the Percent Effect in assay [1] was -3.09%; in assay [2], 0.0303%.

With `Cc1csc(NC(=O)CN(C)CC2CCCN2c2cccnn2)n1` (configuration not stated), the Percent Effect in assay [1] is 3.48%; in assay [2], -23.1%.

Turning to `Cc1nc(CNC(=O)Cn2nc(-c3ccc(F)cc3)oc2=O)cs1`, the Percent Effect in assay [1] is -0.967%; in assay [2], 17.9%.

Take `Cc1noc(C)c1-c1cncc(C2CCCN2Cc2cncnc2)n1` (configuration not stated): the results for the Percent Effect in assay [1] and in assay [2] were -2.78% and 0.369%, respectively.
